Lamin A splicing – qHTS Assay for Modulators of Lamin A Splicing | HeLa LMNA splicing GFP/RFP minigene ratio, 48 h | hit rate 0.01% among 200,000 | Potency, µM (titrated, usually from 46.1 µM), without a hit: top-dose ratio change, negative = inhibition, actives largely listed as inhibitors; active = well fitted inhibition curve with a large enough effect in the signal ratio, with a control signal flat, not every such curve was filed as active; inconclusive = small, poorly fitted or top-dose-only effect, or effect the other way, or a change in a side signal; the % refers to the signal ratio; note: % is set by controls: 0 for no effect and ±100 for the full control effect
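S3 HeLa stable clones carrying a lamin A-EGFP splicing minigene plus DsRed2 were seeded at 600 cells/well in Opti-MEM with 2% FBS, pin-dosed and incubated 48 h at 37°C. Acumen cytometry (488 nm) gave the GFP/RFP total-intensity ratio.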
HTT cytoprotect – qHTS Multiplex Assay to Identify Dual Action Probes in a Cell Model of Huntington: Cytoprotection (ATP); PC12 HTT-Q103 induced, cytoprotection, ATP luminescence, 40 h; Potency, µM (top dose mostly 56.4 µM), inactives show cytoprotection (ATP increase), actives largely listed as activators; hit rate 0.14% among 230,000; AID 1471, 2008; active = well fitted curve in the direction sought with a large enough effect; inconclusive = small, poorly fitted or top-dose-only effect, or another doubt; inactive = no such curve, though single readings can be large; an effect the other way counts as inactive or inconclusive; note: % of control where 0% means no effect; nearly all actives have a fitted effect of over 45% in size
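Rat PC12, Q103 Htt exon1-GFP fusion, ecdysone promoter; tebufenozide inducer 100 nM final; compound titration; qHTS, 1500 cells/well; ATPlite luminescent read.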
HPGD inh – qHTS Assay for Inhibitors of HPGD (15-Hydroxyprostaglandin Dehydrogenase); hit rate 4.3% among 150,000; purified HPGD, NADH fluorescence kinetic, PGE2 substrate; 15-hydroxyprostaglandin dehydrogenase [NAD(+)] (Homo sapiens), P15428; Potency, µM, without a hit: at the top dose activity change, negative = inhibition, hits mostly inhibitors; note: % is set by controls: 0 for no effect and ±100 for the full control effect
Target sequence (P15428 whole entry, looked up): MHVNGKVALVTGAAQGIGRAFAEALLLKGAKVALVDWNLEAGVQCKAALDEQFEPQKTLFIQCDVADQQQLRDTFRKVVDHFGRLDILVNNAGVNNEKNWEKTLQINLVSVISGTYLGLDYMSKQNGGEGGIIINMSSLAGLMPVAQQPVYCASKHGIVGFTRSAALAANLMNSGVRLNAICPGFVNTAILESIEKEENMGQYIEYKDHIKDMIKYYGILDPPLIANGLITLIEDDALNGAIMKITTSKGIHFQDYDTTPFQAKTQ
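NADH formation kinetics: reaction with 30 uM PGE2 and 1 mM NAD+ (final), 20 nM enzyme, Tris-HCl pH 8 with Tween 20, after 15 min compound preincubation at room temperature. Fluorescence change, last versus first of five reads.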
HttQ103 aggreg – qHTS Multiplex Assay to Identify Dual Action Probes in a Cell Model of Huntington: Aggregate Formation (GFP) | hit rate 1.1% among 220,000 | PC12 HttQ103-GFP aggregates, Acumen cytometry, 40 h | Potency, µM (doses to about 46.1 µM), without a hit: top-dose activity change, negative = inhibition, most hits filed as inhibitors; active = well fitted curve in the direction sought with a large enough effect; inconclusive = small, poorly fitted or top-dose-only effect, or another doubt; inactive = no such curve, though single readings can be large; an effect the other way counts as inactive or inconclusive; note: % is set by controls: 0 for no effect and ±100 for the full control effect; nearly all actives have a fitted effect of over 60% in size
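Ecdysone-promoter PC12 model expressing HTT exon 1 Q103 fused to GFP, induced by tebufenozide at 100 nM final. Compounds titrated; aggregates sized 1–25 µm scored on a 488 nm laser cytometer.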
ALDH1A1 inh – qHTS Assay for Inhibitors of Aldehyde Dehydrogenase 1 (ALDH1A1); Aldehyde dehydrogenase 1A1 (Homo sapiens), P00352; AID 1030, 2008; Purified ALDH1A1, NADH fluorescence, propionaldehyde substrate; hit rate 7.3% among 220,000; Potency, µM (doses to about 75.3 µM), without a hit: at the highest dose activity, negative = inhibition, actives largely listed as inhibitors;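 note: plate controls were no enzyme wells and a reference inhibitor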
Target sequence (P00352 whole entry, looked up): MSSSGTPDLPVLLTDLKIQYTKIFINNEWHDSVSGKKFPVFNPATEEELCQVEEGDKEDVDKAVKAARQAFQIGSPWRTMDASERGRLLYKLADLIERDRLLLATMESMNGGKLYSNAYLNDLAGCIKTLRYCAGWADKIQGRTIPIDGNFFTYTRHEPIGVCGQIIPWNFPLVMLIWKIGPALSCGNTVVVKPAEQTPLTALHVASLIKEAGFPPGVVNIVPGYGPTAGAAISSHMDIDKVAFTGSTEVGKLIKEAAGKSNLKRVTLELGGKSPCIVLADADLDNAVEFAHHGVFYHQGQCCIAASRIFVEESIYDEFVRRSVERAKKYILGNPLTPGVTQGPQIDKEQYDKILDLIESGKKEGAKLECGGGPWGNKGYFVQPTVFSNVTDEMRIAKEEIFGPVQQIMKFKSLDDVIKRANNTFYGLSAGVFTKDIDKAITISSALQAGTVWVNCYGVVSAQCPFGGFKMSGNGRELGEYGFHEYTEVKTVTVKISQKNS
Starred values were filed as active, the others as inactive; ? = inconclusive; . = no result shown; [ ] = remark or other dose. A selection: hits, their analogues and other compounds. The true share with any hit is near 8.8%. Unless noted, calls come from the whole dose curve; as a rule, active = well fitted inhibition curve with a large enough effect (not every such curve was filed as active); inconclusive = small, poorly fitted or top-dose-only effect, or another doubt; inactive = no such curve, though single readings can be large or run the other way. Potency is the fitted concentration of half-maximal effect.

SMILES	Lamin A splicing	HTT cytoprotect	HPGD inh	HttQ103 aggreg	ALDH1A1 inh
CCc1ccccc1NC(=O)C1COc2ccccc2C1 (stereo unspecified)	3%[46 µM]	.	.	.	.
CC(=O)OC[C@@]1(O)C[C@]23CCC4c5ccoc5CC[C@@]4(C)C2CCC1C3 (stereo partly specified)	?	.	-2%	.	-2%
CC1(C)CC(=O)C(C=NCCN2CCN(C(=O)C34CC5CC(CC(C5)C3)C4)CC2)=C(O)C1	3%	-1%	-15%	4%	7.9µM*
O=C(NC1CCCCC1)C(Cc1ccccc1)NS(=O)(=O)c1cccs1 (stereo unspecified)	6%	5%[10 µM]	0%	4%	?
CC(O)C#C[Si](C)(C)c1ccccc1 (stereo unspecified)	.	1%	-4%	.	3%
COc1ccc(C(=O)C2CCCN(C(=O)c3cccs3)C2)cc1F (stereo unspecified)	12%[46 µM]	-8%[10 µM]	.	-24%[9.22 µM]	?
Cn1cccc1/C=C1\SC(=S)N(CC(=O)O)C1=O	2%	23%[10 µM]	28µM*	-5%	-5%
Cc1cc(/C=N/NC(N)=S)c(C)n1-c1ccc(Br)cc1	?	-27%	.	-29%	16µM*
CCCCC1OC23CCCCC2C(C#N)(C#N)C1(C#N)C(=N)O3 (stereo unspecified)	-10%	7%[10 µM]	?	-10%	1.8µM*
COC(=O)c1cccc(Cn2c(Cl)c(/C=N/Nc3ccccc3C)sc2=O)c1	?	.	?	?	22µM*
O=[N+]([O-])c1ccc(OCCO)nc1	.	2%[10 µM]	.	-23%[9.22 µM]	.
CCCCNC(=O)CSc1nc2cc3c(cc2c(=O)n1CCCC(=O)NCc1ccc2c(c1)OCO2)OCO3	15%[46 µM]	.	.	.	.
Cc1occc1C(=O)NC(C)C(C)(C)C (stereo unspecified)	-5%	0%	32µM*	21%	1%
COCCn1c(C)cc(O)c(C(c2ccccc2Cl)N2CCN(c3ccccc3)CC2)c1=O (stereo unspecified)	-1%[46 µM]	.	.	.	.
O=C(O)c1ccc(COc2ccc3c(c2)CCC3)cc1	.	10%[10 µM]	.	-12%[9.22 µM]	.
c1cc2c(cc1Nc1nc(-c3ccc4c(c3)OCO4)cs1)OCCO2	-11%	-4%[10 µM]	-17%	5%	18µM*
CC[C@@H]1Cn2c(c3nc(-c4cc(Cl)cc(Cl)c4Cl)nc-3n(C)c2=O)N1	.	-13%	?	.	?
CCOc1ccc(/C=C2\SC(=S)NC2=O)cc1OC	?	-3%[10 µM]	.	-4%[9.22 µM]	?
O=C(CN(C(=O)c1cc2c(s1)CCC2)C1CCCC1)NCc1cccs1	7%	-16%	-6%	?	16µM*
Cc1ccc(-c2nn(-c3ccccc3)cc2CNCc2ccccc2)cc1	?	-39%	.	?	22µM*
COc1cc(C2C(=O)N(C3CCC(C)CC3)CC(=O)N2CCc2ccc(Cl)cc2)ccc1OC(C)C (stereo unspecified)	-10%[46 µM]	.	.	.	.
O=C1C(Cl)=C(N2CCCCC2)C(=O)N1c1ccccc1	6%	-14%	18µM*	6%	?
COc1ccc2c(c1)CCc1c(C(=O)NCc3ccc(Cl)cc3)noc1-2	6%	-14%	-2%	-10%[9.22 µM]	13µM*
CNC(=S)Nc1ccc(C)cc1	-6%	.	-3%	-1%	9%
O=C(Nc1ccccc1N1CCOCC1)c1ccc(Cl)nc1	5%[46 µM]	3%	.	-6%	-13%
SMILES	Lamin A splicing	HTT cytoprotect	HPGD inh	HttQ103 aggreg	ALDH1A1 inh
COc1ccc(N2CCC(CNC(=O)Nc3cccc(OC)c3)C2)cc1 (stereo unspecified)	-9%	-12%	-8%	3%	?
CCOc1ccc2nc(COC(=O)c3cccc([N+](=O)[O-])c3)c(C(C)=O)[n+]([O-])c2c1	.	14%[10 µM]	.	11%[9.22 µM]	.
Cc1cc(C)cc(NC(=O)NCCn2nnc3cc(S(=O)(=O)N(C)C)ccc32)c1	-2%[46 µM]	.	.	.	.
Cc1cc(C)cc(-n2nnnc2SCC(=O)Nc2cccc(NC(=O)c3ccco3)c2)c1	?	-9%	-5%	12%	?
COc1cccc(C2=NOC(C(=O)Nc3cccc(C(C)=O)c3)C2)c1 (stereo unspecified)	22%	-10%	-22%	-8%	4µM*
O=C(CC1CCCC1)Nc1ccc2c(c1)CCC2	-3%	-24%	14µM*	-4%	4%
COCc1cc([C@@H]2C[C@H]3CN(c4ccccc4)C(=O)[C@]34CCCN24)ccc1OC	.	-134%	.	32µM*	13%
CCN(CC)CCC[C@H](C)Nc1ccnc2cc(Cl)ccc12	-14%	8%[40.3 µM]	-4%	-10%	1%[20.9 µM]
Cn1c(-c2ccc3c(c2)OCO3)cnc1NCc1cccc(O)c1	6%[46 µM]	35%[10 µM]	.	12%[9.22 µM]	13µM*
Cc1ccc(NC(=O)CN2C(=O)C(C)(C)c3cc(S(=O)(=O)N4CCCCC4)ccc32)c(Br)c1	7%[46 µM]	.	.	.	.
CCOC(=O)c1ccc(S(=O)(=O)Nc2nc3cc(S(=O)(=O)NC4=NCCCCC4)ccc3s2)cc1	-25%[46 µM]	18µM*	.	-19%	25µM*
COCC#Cc1ccc(C2C(C)CCC3C(=O)N4C(CCC(C)C4c4ccc(C#CCOC)cc4)C(=O)N32)cc1 (stereo unspecified)	.	1%[10 µM]	.	.	13%[13.5 µM]
CC1(C)CC(=S)Nc2ccccc2S1	-1%	15%[10 µM]	16µM*	16%	10µM*
C=CCN=c1scc(-c2ccc3c(c2)NC(=O)CO3)n1/N=C(\C)c1ccccn1	?	-53%[10 µM]	.	5µM*	2.8µM*
O=C(Cc1cccs1)N/N=C/C=C/c1ccco1	2%	.	?	6%	4µM*
COc1ccc(S(=O)(=O)n2nc(C)c(S(=O)(=O)N3CCCCCC3)c2C)cc1C	12%[46 µM]	.	.	.	.
COc1cc(OC)c(C2=Nc3ccc(Br)cc3C(c3ccccc3)N2CC(=O)NN)cc1OC (stereo unspecified)	.	-47%	.	2%	7%
O=C(CCCOc1ccc(Cl)cc1Cl)NCc1ccncc1	-4%[46 µM]	?	.	14%[9.22 µM]	20µM*
CCOc1ccc(C(=O)Nc2nc(-c3ccc(Br)cc3)ns2)cc1	14%[46 µM]	.	.	.	.
C[C@@H](CCc1ccc(O)cc1)NCCc1ccc(O)c(O)c1	-13%	7%	1%	.	-4%
O=C(On1c(-c2ccccc2)nc2ccccc2c1=O)c1ccco1	10%	-23%	?	-9%	8.9µM*
Cn1cc(C(=O)N/N=C/C(Br)=C\c2ccccc2)ccc1=O	?	0%	-22%	26%	?
Cc1nc(N)sc1C(=O)N/N=C/c1ccc([N+](=O)[O-])cc1	.	-1%[10 µM]	.	-9%[9.22 µM]	.
O=C(NCCCN1CCCCC1)c1sc2ncccc2c1-n1cccc1	-5%[46 µM]	.	.	.	.
C[C@H]1CN(S(=O)(=O)c2cccc3cnccc23)CCN1	.	10%[1.9 µM]	.	.	.
O=C(O)CCc1ccc(S(=O)(=O)NCCc2ccccc2)cc1	-2%	4%	.	-7%	1.8µM*
O=[N+]([O-])c1cccc(NC(=S)NCCc2ccccc2)c1	?	-17%[1.9 µM]	7.9µM*	4%	-1%
CCn1c2ccccc2c2cc(NC(=O)COC(=O)c3cc(S(N)(=O)=O)c(Cl)cc3Cl)ccc21	?	5%[10 µM]	.	10%[9.22 µM]	?
CCOC(=O)CSc1nc2ccccc2c(=O)[nH]1	-1%	7%[10 µM]	-17%	6%	7%

Bioassay records from PubChem BioAssay.
